# Screens as filed in PubChem.
# esBAF inh = blocks esBAF chromatin remodeling in mouse ES cells; Bmi1-luciferase knock-in reporter, 24 h; 100% = twice the neutral-well signal; reporter increase, % at 12.5 µM; 2% of 350,000 active; in the data active = activation above about 40%; inconclusive = no clear call, values can overlap the other calls;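 note: 0% = median of the plate's neutral control wells and 100% = double that signal; a rise in the Bmi1 reporter signal indicates esBAF inhibition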
# C2C12 statin = suppressors of simvastatin-induced myotoxicity in C2C12 myotubes. ATP luminescence, 48 h; scaled: DMSO 0, geranylgeraniol control 100. 0.78% of 330,000 active. rescue of ATP level, % at 7.49 µM;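 active = mean ATP rescue above about 67%, or every replicate alone reaching that limit, limit read from the data, passing the limit was not always enough; inconclusive = no clear call, values can overlap the other calls; inactive = mean under the limit and some replicate under it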;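 note: myotubes were challenged with 10 µM simvastatin during compound exposure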
# MITF act = MITF TRPM1 promoter activation in melanoma cells; activation, % at 12.5 µM; AID 588334; 0.75% of 300,000 active; SK-MEL-5 TRPM1-promoter luciferase, 24 h; % of positive control, neutral wells = 0;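 active = mean activation of at least 80% with every replicate also reaching 80%; inconclusive = mean reaches 80% but some replicate falls short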;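 note: 0% = neutral control wells and 100% = parthenolide positive control wells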
# Wnt bcat act = Wnt/beta-catenin pathway activation. Wnt/beta-catenin reporter cell assay, activator, plate reader. AID 743398. 1.2% of 300,000 active. activation, % at 9.35 µM; in the data active = activation above about 30%, passing the limit was not always enough; inconclusive = no clear call, values can overlap the other calls;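 note: 0% = neutral control wells and 100% = positive control wells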
# FXN GAA850 act = increases GAA850 frataxin promoter reporter activity; HEK293 lucGAA850 FXN promoter luciferase reporter, 24 h; percent of 10 µM SAHA response; activation, % at 6 µM; AID 540364; 0.56% of 360,000 active;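 active = activation above the average of all compounds screened plus 3 SD, cutoff fixed separately per campaign, cut at about 7.5% in these data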;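 note: 0% = DMSO wells and 100% = 10 µM SAHA wells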
# * = called active by the depositor; ? = inconclusive; . = no result given. Rows were chosen to be rich in hits. Some 3.3% of all compounds tested hit in one or more screens of this group.
SMILES,esBAF inh,C2C12 statin,MITF act,Wnt bcat act,FXN GAA850 act
Cn1cnnc1SCC(=O)N1CCN(C(=O)c2ccco2)CC1,.,.,-11,2,-1
CCn1c2ccccc2c2nc3ccccc3nc21,11,0,.,.,9.3*
CC(=O)c1sc(NC(=O)c2ccco2)nc1-c1ccccc1,62*,11,67,.,3
COc1ccc(/C=N/N2CCN(c3ccccc3OC)CC2)cc1OC,10,-14,31,.,3
O=C(C[C@H]1C=C[C@H](NC(=O)Nc2ccc(F)cc2)[C@H](CO)O1)NCc1cccc(F)c1,-5,-1,.,.,.
COc1ccc2nc(N3CCC(O)CC3)c(C#N)cc2c1,23,19,43,11,1
CSc1ccccc1OCc1cc(C(=O)N(C)Cc2ccc(C)o2)no1,75*,13,99*,18,3
COc1ccc(CN(C)C[C@@H]2OCCCC[C@@H](C)Oc3ccc(NC(=O)c4ccccc4)cc3C(=O)N([C@H](C)CO)C[C@H]2C)cc1,-5,.,.,.,.
CC(C)C#Cc1cnc2c(c1)C(=O)N([C@@H](C)CO)C[C@@H](C)[C@@H](CN(C)Cc1ccccc1)O2,0,-3,.,.,.
COc1cccc(-c2ncc3ccccc3c2COC(=O)N2CCCCC2)c1,2,-11,16,-6,0
O=C(Nc1ccc(-c2nc3ncccc3o2)cc1)c1ccc(Br)o1,36,-12,30,21,1
CC(C)(C)c1ccc(N2C(=O)Cc3c2nc(N)c(C#N)c3N)cc1,51*,15,.,.,2
CCOC(=O)c1cnc(-c2ccccc2)nc1N,24,-18,40,-1,5
COc1cccc(S(=O)(=O)N[C@H]2CC[C@@H](CC(=O)NCc3ccc(Cl)cc3)O[C@H]2CO)c1,-3,2,.,.,.
O=C(Nc1nnc(C2CC2)s1)c1cc(-c2ccccc2)nn1-c1ccccc1,3,78*,.,-3,1
CC(=O)c1cnc2c(-c3ccccc3)cnn2c1C,?,4,27,.,2
Nc1nc(SCc2ccccc2Cl)[nH]c(=O)c1-c1ccccc1,14,-23,6,.,2
CCOC(=O)c1ccc(S(=O)(=O)N2CCN(C3CC(=O)N(c4ccc(OC)cc4)C3=O)CC2)cc1 (configuration not stated),-6,0,13,-1,0
Cc1ccccc1N=C1NC(=O)/C(=C/c2cccn2C)S1,.,.,5,0,1
CCN=c1scc(-c2ccccc2)n1/N=C/c1ccccn1,.,.,8,.,-7
CN1[C@H](C(=O)NC2Cc3ccccc3C2)[C@@H](CO)[C@@H]2Cn3c(ccc(C4=CCCC4)c3=O)[C@@H]21,1,2,.,.,.
O=C(Nc1ccc2c(c1)OCO2)C1CC(c2ccccc2Cl)=NO1 (configuration not stated),64*,8,44,.,4
C[C@@H]1CCCCO[C@H](CN(C)C(=O)Nc2ccccc2)[C@H](C)CN([C@H](C)CO)C(=O)c2cc(NS(=O)(=O)c3cccs3)ccc2O1,-3,.,.,.,.
Cc1ccc(SCc2cn3ccccc3n2)cc1,38,-17,96*,33*,2
Cc1ccn2cc(-c3ccc4c(c3)NC(=O)CO4)nc2c1,.,.,103*,16,4
SMILES,esBAF inh,C2C12 statin,MITF act,Wnt bcat act,FXN GAA850 act
Oc1ccccc1C=NNC(=S)NC1CC2C=CC1C2 (configuration not stated),70*,3,.,-3,1
C[C@H]1CN([C@@H](C)CO)S(=O)(=O)c2ccc(-c3cccc(C#N)c3)cc2O[C@H]1CN(C)C(=O)c1cccnc1,-2,16,.,.,.
O=c1cc(OCc2ccccc2)cc[nH]1,1,-1,1,0,0
CN(C)c1ccc(C=NNC(=S)Nc2ccc(F)cc2)cc1,59*,-1,62,8,0
CCc1cccc2c(C(=O)CN3C(=O)NC4(CCCCC4)C3=O)c[nH]c12,-52,-111,72,5,5
O=C(NCCc1ccccc1)c1ccc(Cl)c(S(=O)(=O)N2CCCC2)c1,59*,3,40,.,5
CC(=O)c1ccc(N2CCN(C(=O)Cn3cnc(S(=O)(=O)N4CCCCC4)c3)CC2)cc1,14,98*,5,-2,1
CCN(CC)c1nc2c3c(nc4c(c3c1C#N)CC(=O)N4c1ccc(Cl)cc1)NC(C)=N2,.,.,6,3,-4
O=c1oc2ccccc2cc1-c1csc(NN=C2CCCCC2)n1,66*,-22,77,.,1
N=c1oc2ccccc2cc1C(=O)Nc1ccc(F)cc1,-16,3,-12,38*,3
CCc1ccc(NC2=CC(=O)C(=O)c3ccccc32)cc1,.,.,-103,33*,0
CCOc1ccc(C(=O)c2ccc(OCC)c(N)c2)cc1N,30,-2,29,.,4
CO[C@H]1CN(C)C(=O)c2ccc(NC(=O)C3CC3)cc2OC[C@@H](C)N(CC2CCOCC2)C[C@@H]1C,5,-3,.,.,.
O=C(Nc1cccc(Cl)c1)N1CCN(Cc2ccccc2)CC1,74*,5,?,7,5
C[C@H](CO)N1C[C@H](C)[C@@H](CN(C)C(=O)Nc2ccccc2)Oc2ccc(NS(=O)(=O)c3cn(C)cn3)cc2CC1=O,-5,-7,.,.,.
CC(=O)NCCNC(=O)c1ccc(CSc2ccc(Cl)cc2)cc1,54*,4,65,-2,4
c1ccc(CNc2ncnc3c2oc2ccccc23)nc1,65*,-1,45,56*,5
CCOc1ccc(/C=N/NC(=O)Cn2ccnc2C)cc1,-7,-5,.,51*,-1
CCCCC(=O)Nc1cc(C(=O)NCCc2ccccc2)ccc1Cl,?,-7,126*,.,2
c1ccc(-c2noc(COc3ccc4c(c3)OCO4)n2)cc1,63*,7,97*,.,4
C[C@@H]1CN([C@H](C)CO)S(=O)(=O)c2ccc(-c3cccc(C#N)c3)cc2O[C@@H]1CN(C)C(=O)C1CC1,-3,-22,.,.,.
CCOC(=O)c1sc(-c2ccc(F)cc2)cc1N,57*,-55,98*,.,7
Cc1cc(C)n(C(=O)c2ccc(C)c(F)c2F)n1,.,.,1,.,3
Cc1occc1C(=O)N/N=C/c1ccc(-c2ccccc2)cc1,-7,-433,40,21,2
C/C=C/c1ccc2c(c1)O[C@@H](CN(C)C(=O)C1CC1)[C@@H](C)CN([C@H](C)CO)S2(=O)=O,-5,10,.,.,.
COc1ccc(/C(N)=N/OC(=O)c2ccc(C)c([N+](=O)[O-])c2)cc1,70*,-2,33,.,2
